The whole screen tested about 350,000 compounds, of which about 2,400 (0.69%) were called active. This is one part of a sample in which actives are shown more often than they occur. Cut-off read from the data, not from the text of the source: active = inhibition above about 41%; inconclusive = no clear call, values can overlap the other calls; inactive = below that.

This experiment can be described thus: blockers of LMP1-induced NF-kB reporter signal – cell-based, luminescence, single point, primary screen (AID 504558).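 Note: 0% = neutral control wells and 100% = reference inhibitor control.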 The conditions noted are these: LMP1-induced NF-kappaB luciferase reporter cells, at 12.5 µM, active compounds read high.
For `COc1ccc(CN2C[C@H]3CON(C)[C@H]3C[C@H]2c2ccc(-c3cccc(F)c3)cc2)cc1`, the inhibition is 6.65% (inactive).

Consider `CCOc1cc(/C=N/NC(=O)c2c(C)nc3ccc(Cl)cn23)ccc1O`, for which the inhibition was -8.3% (inactive).

Turning to `COc1ccc(-c2cc(C(=O)N3CCN(Cc4ccc5c(c4)OCO5)CC3)on2)cc1OC`, the inhibition is 60.2% (active).

In the case of `COc1ccc(Cn2c(=O)oc3ccccc32)cc1`, the inhibition is -3.08% (inactive).

On to `Cc1cccc(N(CC(=O)N2CCCC2)S(C)(=O)=O)c1C`, for which the inhibition was -6.4% (inactive).

`S=C(NCC1CCCO1)N1CCN(c2ccc(Cl)c(Cl)c2)CC1` (centres undefined): the inhibition was 10% (inactive).

`COc1cc(C)c(CN2CCN(C(=O)CCC(=O)c3ccc(C)s3)CC2)cc1OC`: the inhibition was -18.3% (inactive).

As for `C[C@@H]1CN([C@@H](C)CO)C(=O)c2cc(Br)cnc2O[C@H]1CN(C)Cc1ccc(-c2ccccc2)cc1`, the inhibition was -10.5% (inactive).

`CCOC(=O)c1c(C)[nH]c(C)c1C(=O)COC(=O)/C=C/c1cccc([N+](=O)[O-])c1`: the inhibition is 7.29% (inactive).

Turning to `CCn1c(SCC(=O)N2CCCC2=O)nc2ccccc21`, the inhibition was 6.54% (inactive).

Regarding `Cc1cccc(NC(=O)C2CCCN2S(=O)(=O)c2ccc(F)cc2)c1C` (centres undefined), the inhibition is -1.63% (inactive).

Regarding `Cc1ccc(C(=O)N2CCCc3ccccc32)c(Cl)c1`, the inhibition was 6.82% (inactive).

As to `COc1ccc(C(=O)NC2=NCCS2)c(OC)c1`, the inhibition is 14.4% (inactive).

Turning to `COC(=O)c1[nH]c2cccc(C)c2c1NC(=O)CN1CCCc2ccccc21`, the inhibition was 87.4% (active).

Take `O=C(N/N=C/C=C/c1ccco1)c1cccs1`: the inhibition was -24.5% (inactive).

Regarding `CC(C)n1ncc2c(C(=O)N3CCN(Cc4cccs4)CC3)cc(C3CC3)nc21`, the inhibition was -5.29% (inactive).

Regarding `Cc1cccc(-n2ncc(Cl)c(Cl)c2=O)c1`, the inhibition was 52.4% (active).

Take `C=CCOc1cccc(C2C(C(=O)c3ccc(C)o3)=C(O)C(=O)N2CCN2CCOCC2)c1` (centres undefined): the inhibition was 1.89% (inactive).

Consider `C[C@H]1CN([C@@H](C)CO)C(=O)CCCn2nncc2CO[C@@H]1CN(C)S(=O)(=O)c1cccc(C#N)c1`, for which the inhibition was 2.8% (inactive).

Regarding `O=C(CN1C(=O)c2ccccc2S1(=O)=O)N1CCc2ccccc21`, the inhibition was 71.7% (active).

As for `COc1ccc(CN2C(=O)C(CC(=O)NC3CCCCC3)CC(C(=O)N3CCOCC3)=C2C)cc1` (centres undefined), the inhibition was 1.44% (inactive).

`O=C1c2ccccc2-c2ccccc2NC1O` (centres undefined): the inhibition is 5.68% (inactive).

As for `Cc1cc(C)c2cc(C#N)c(N3CCNCC3)nc2c1`, the inhibition was -5.81% (inactive).

On to `Cc1c(Cl)cnc(NC(=O)COC(=O)C2CCCC2)c1Cl`, for which the inhibition is -6.23% (inactive).

Values taken from PubChem BioAssay AID504558 (Broad Institute, 2011).
